These results are taken from PubChem BioAssay (NCATS).

SMILES strings stand for the structures. Results filed as inconclusive are left out. Entries that show only a call come without a potency. Active and inactive are the calls of the source. The call rests on the fitted dose curve; in most records, active means well fitted inhibition curve with a large enough effect; inconclusive means small, poorly fitted or top-dose-only effect; inactive means no such curve, though single readings can be large or run the other way.

Experiment [1] relates to Zika virus NS2B-NS3 protease (unlinked complex). The experiment can be described thus: Primary screen GU Rhodamine qHTS for Zika virus inhibitors: Unlinked NS2B-NS3 protease assay (AID 1347159). Further: nearly all actives have a fitted effect of over 60% in size. In a few lines: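 Compounds, tested up to 114 microM, were incubated for 15 minutes with 25 nM unlinked NS2B-NS3 protease at pH 8.0. Cleavage of 1.5 microM Rhodamine110 substrate was then followed by fluorescence for 15 minutes.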
For orientation: qHTS replaces the single test concentration by a dilution series.

The subject of experiment [2] is Zika virus NS2B-NS3 protease (linked construct). Kind of experiment: Primary screen NINDS Rhodamine qHTS for Zika virus inhibitors (AID 1347160). Further: nearly all actives have a fitted effect of over 55% in size. Summed up: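 Percent inhibition, normalized to uninhibited and enzyme-free controls, is fitted to a 4-parameter Hill equation. Fluorescence change comes from a 15-min cleavage of 1.5 microM bis-peptide Rhodamine110 substrate by 25 nM linked NS2B-NS3 at room temperature.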
Potency means the concentration at half of the fitted maximal effect.

On to `C=CCc1ccc(O[C@@H]2O[C@H](CO)[C@@H](O)[C@H](O)[C@H]2O)c(OC)c1`, for which the Potency in experiment [1] was 12.6 µM (active). The Potency entry in experiment [2] was “inactive”.
The matching figures for `C/C(=C/CO)CC[C@@H]1[C@@]2(C)CCC[C@](C)(C(=O)O)C2CC[C@@]1(C)O` (stereo not given in full): “inactive” and “inactive”.
`C[C@@H]1C[C@H](O[C@@H]2O[C@H](CO[C@@H]3OC[C@](O)(CO)[C@H]3O)[C@@H](O)[C@H](O)[C@H]2O)CC(C)(C)[C@H]1/C=C/[C@@H](C)O`: the Potency entry in experiment [1] and in experiment [2] was “inactive” throughout.
For the compound `CCC[C@@H]1C[C@@H](C(=O)N[C@@H]([C@H]2O[C@H](SC)[C@H](OP(=O)(O)O)[C@@H](O)[C@H]2O)[C@H](C)Cl)N(C)C1`, the Potency entry in experiment [1] and in experiment [2] was “inactive” each time.
Turning to `COC(=O)[C@]12C(=O)C(C)=C(O)[C@@]1(C)C(C)=CC1[C@@]34CC[C@@H](OC(C)=O)C(C)(C)C3[C@H](C[C@]12C)OC4=O` (stereo not given in full), the Potency result in experiment [1] and in experiment [2] was “inactive” each time.
Consider `CC12CC34C=CC(=O)C(C)(CCC(=O)O)C3C(CC1C4)O2` (stereo not given), for which the Potency entry in experiment [1] and in experiment [2] was “inactive” in each case.
`CCC(=O)NS(=O)(=O)c1ccc(-c2c(-c3ccccc3)noc2C)cc1`: the Potency entry in experiment [1] and in experiment [2] was “inactive” in each case.
Consider `CC(NCc1ccc(OCc2cccc(F)c2)cc1)C(N)=O` (stereo not given), for which the Potency result in experiment [1] and in experiment [2] was “inactive” each time.
Turning to `C/C=C/C=C/C=C/C(=O)O[C@@H]1[C@@H](OC)C2=C(C(=O)N(C(C)C(=O)O)C2)[C@@]2(C)CCCC(C)(C)[C@H]12` (stereo not given in full), the Potency is 7.94 µM (active) in experiment [1] and 11.2 µM (active) in experiment [2].
Take `NC(Cc1c[nH]c2ccccc12)C(=O)NC(CCC(=O)O)C(=O)O` (stereo not given): the Potency entry in experiment [1] and in experiment [2] was “inactive” each time.
Turning to `COC1=CC(=O)C[C@@H](C)[C@]12Oc1cc(OC)cc(OC)c1C2=O`, the Potency entry in experiment [1] and in experiment [2] was “inactive” throughout.
As for `COc1cc(COC2OC(CO)C(O)C(O)C2O)cc(OC)c1O` (stereo not given), the Potency result in experiment [1] and in experiment [2] was “inactive” throughout.
Turning to `C=CC1(C)C=C2C(=O)CC3C(C)(C)CCCC3(C(=O)O)C2(O)CC1` (stereo not given), the Potency result in experiment [1] and in experiment [2] was “inactive” in each case.
Turning to `CC1CCC2(NC1)OC1C(=O)C3C4CCC5CC(O[C@@H]6O[C@H](CO)[C@@H](O)[C@H](O)[C@H]6O[C@@H]6O[C@@H](C)[C@H](O)[C@@H](O)[C@H]6O)CCC5(C)C4CCC3(C)C1C2C` (stereo not given in full), the Potency entry in experiment [1] and in experiment [2] was “inactive” throughout.
Consider `CCNC(=O)[C@H]1O[C@H](n2cnc3c(NCC(c4ccccc4)c4ccccc4)nc(C(=O)NCCNC(=O)NC4CCN(c5ccccn5)CC4)nc32)[C@H](O)[C@@H]1O`, for which the Potency result in experiment [1] and in experiment [2] was “inactive” in each case.
On to `CC(C)C(C#N)O[C@@H]1O[C@H](CO[C@@H]2OC[C@](O)(CO)[C@H]2O)[C@@H](O)[C@H](O)[C@H]1O` (stereo not given in full), for which the Potency result in experiment [1] and in experiment [2] was “inactive” throughout.
As for `c1ccc(C(OC2CCN(CCCc3nn[nH]n3)CC2)c2ccccc2)cc1`, the Potency result in experiment [1] and in experiment [2] was “inactive” each time.
In the case of `CC1CCC2(C(=O)OC3OC(CO)C(O)C(O)C3O)CCC3(C)C(=CCC4C5(C)CC(O)C(O)C(C)(C(=O)O)C5CCC43C)C2C1(C)O` (stereo not given), the Potency result in experiment [1] and in experiment [2] was “inactive” in each case.
Consider `COc1c(C)c(OCC=C(C)C)cc2c1C(=O)NC2=O`, for which the Potency result in experiment [1] and in experiment [2] was “inactive” each time.
In the case of `CC1(CO)CC[C@]2(C(=O)O[C@@H]3O[C@H](CO)[C@@H](O)[C@H](O)[C@H]3O)CC[C@]3(C)C(=CCC4[C@@]5(C)CC[C@H](O[C@@H]6O[C@H](C(=O)O)[C@@H](O)[C@H](O)[C@H]6O)C(C)(C)C5CC[C@]43C)C2C1` (stereo not given in full), the Potency entry in experiment [1] and in experiment [2] was “inactive” throughout.
As to `O=C1NC(Cc2ccc(O)cc2)C(=O)N2CCCC12` (stereo not given), the Potency result in experiment [1] and in experiment [2] was “inactive” throughout.
With `COc1cc(/C=C/C(=O)OC[C@H]2O[C@H](O[C@]3(CO)O[C@H](CO)[C@@H](O)[C@@H]3O)[C@H](O)[C@@H](O)[C@@H]2O)cc(OC)c1O`, the Potency result in experiment [1] and in experiment [2] was “inactive” throughout.
As for `CC(C)(O)c1ccc2c(c1)C(O)CC1C(C)(C(=O)O)CCCC21C` (stereo not given), the Potency result in experiment [1] and in experiment [2] was “inactive” in each case.
Take `COC(=O)C12C(=O)C(C)=C(O)C1(C)C(C)=CC1C34CCC(OC3=O)C(C)(C)C4CCC12C` (stereo not given): the Potency result in experiment [1] and in experiment [2] was “inactive” each time.
For the compound `CC/C=C\C[C@H]1C(=O)C=C[C@@H]1CCCCCCCC(=O)O`, the Potency in experiment [1] was 35.5 µM (active). Moreover, in experiment [2], the Potency result is “inactive”.
On to `COC(=O)c1cc(CN2CCN(C(=N)N)CC2)cc(C(=O)N2CCN(C(=O)c3ccc(C(=N)N)cc3)CC2)c1`, for which the Potency entry in experiment [1] and in experiment [2] was “inactive” in each case.
As to `CCOC(=O)[C@H](CCc1ccccc1)CC1(C(=O)N[C@H]2CCc3ccccc3N(CC(=O)O)C2=O)CCCC1`, the Potency result in experiment [1] and in experiment [2] was “inactive” in each case.
Regarding `NC(=O)c1cccc(-c2cc(O)cc(OC(=O)NC3CCCCC3)c2)c1`, the Potency entry in experiment [1] and in experiment [2] was “inactive” in each case.
In the case of `Nc1ncnc2c1ncn2[C@H]1CCCO1`, the Potency entry in experiment [1] and in experiment [2] was “inactive” in each case.
On to `C=C(C)[C@@H]1CC[C@](C)(O)[C@@H](OC(=O)c2ccccc2)C1`, for which the Potency result in experiment [1] and in experiment [2] was “inactive” throughout.
